Read-out in assay [1]: xenobiotic metabolism (CYP1A1), CYP1A1 (gene 1543)
Put plainly: CLD_CYP1A1_6hr: CellzDirect (CLD) Gene Expression Assay for xenobiotic metabolism (CYP1A1) at 6 hours (AID 2283661).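 For AC50: potency for transcript induction above DMSO vehicle baseline.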 In a few lines: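 Read-out 6 h post-dose: qNPA chemiluminescent quantitation of transcript induction against 0.2% DMSO. Cells were cultured primary human hepatocytes from two separate donor preparations; phase-contrast morphology annotated apparent cytotoxicity.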

Read-out in assay [2]: alkyl and aryl transferase (GSTA2), GSTA2 (gene 2939)
The experiment in a line: CLD_GSTA2_6hr: CellzDirect (CLD) Gene Expression Assay for alkyl and aryl transferase (GSTA2) at 6 hours (AID 2283666). In a few lines: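 GSTA2 transcript induction at 6 h, quantified by nuclease protection (qNPA) with chemiluminescent detection, in human liver primary hepatocytes exposed to several compound concentrations with 0.2% DMSO as baseline; phase-contrast morphology annotated apparent cytotoxicity.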

Assay [3] in a line: Tanguay_ZF_120hpf_TR_legacy: (Legacy) Oregon State University Tanguay Lab 120 Hour Post-fertilization zebrafish Assay for Touch Response (AID 2283667). The essentials:
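Binary touch-response call at 120 hpf, analysed as gain of signal versus DMSO baseline. Wild-type 5D larvae, static exposure at 28C, 0.64% DMSO final; 5uM trimethyltin chloride as positive control.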

Read-out in assay [4]: organic anion transporter (SLCO1B1), SLCO1B1 (gene 10599)
Put plainly: CLD_SLCO1B1_6hr: CellzDirect (CLD) Gene Expression Assay for organic anion transporter (SLCO1B1) at 6 hours (AID 2283668).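 Note: active means mRNA induction above DMSO baseline.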 The essentials:
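SLCO1B1 mRNA induction measured 6 h after dosing by quantitative nuclease protection with chemiluminescent read-out, in human primary hepatocyte cultures given chemicals at several concentrations (vehicle 0.2% DMSO). Increase over DMSO baseline fitted; morphology-based cytotoxicity annotated yes/no.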

A short description of assay [5]: CLD_ACTIN_24hr: CellzDirect (CLD) Gene Expression Assay for Baseline Control (Actin) at 24 hours (AID 2283670). In a few lines:
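This 24 h qNPA (S1 nuclease protection, chemiluminescence) actin transcript readout in cultured human liver primary cells serves as baseline control. Signal is fitted upward relative to 0.2% DMSO; chemicals tested at multiple concentrations across two donor preparations.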

Assay [6] is described as follows: CCTE_Padilla_ZF_144hpf_TERATOSCORE: (Legacy) CCTE's 144 Hour Post-fertilization zebrafish Assay Teratoscore, Padilla Lab (AID 2283679; active = hit-call score of the fitted dose curve at least 0.9, where 1 is the maximum; inactive = score below 0.9;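 for AC50: zebrafish embryos with chorions exposed by immersion from 6-8 hpf to 5 dpf with daily renewal; teratogenicity score from eye scoring of death hatching and malformations at 144 hpf; higher score means more developmental defects relative to DMSO baseline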). In a few lines:
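Larvae scored by eye at 144 hpf for death, hatching and malformations after a day in clean Hanks'. Before that, daily-renewed exposure at 80 uM (0.4% DMSO, 26C) from roughly 6-8 hpf through 5 dpf, 4 embryos per chemical.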

Read-out in assay [7]: Cytochrome P450 3A4 (Homo sapiens) (UniProt P08684)
Put plainly: CLD_CYP3A4_6hr: CellzDirect (CLD) Gene Expression Assay for xenobiotic metabolism (CYP3A4) at 6 hours (AID 2283680). The essentials:
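CYP3A4 mRNA induction, 6 h after dosing of cultured primary human hepatocytes from two donors, read by quantitative nuclease protection (qNPA, chemiluminescence). Vehicle 0.2% DMSO as baseline; morphology-based cytotoxicity annotated yes/no.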

Read-out in assay [8]: xenobiotic metabolism (CYP1A2), CYP1A2 (gene 1544)
Put plainly: CLD_CYP1A2_24hr: CellzDirect (CLD) Gene Expression Assay for xenobiotic metabolism (CYP1A2) at 24 hours (AID 2283683). The essentials:
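CYP1A2 mRNA induction measured by quantitative nuclease protection (chemiluminescent) in human primary hepatocytes 24 h after multi-concentration chemical dosing with daily fresh solutions. DMSO (0.2%) baseline; positive-direction fitting; morphology-based cytotoxicity noted.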

Read-out in assay [9]: ABC Transporter (ABCB1), ABCB1 (gene 5243)
The experiment in a line: CLD_ABCB1_24hr: CellzDirect (CLD) Gene Expression Assay for ABC Transporter (ABCB1) at 24 hours (AID 2283684). In a few lines:
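ABCB1 mRNA induction versus 0.2% DMSO vehicle was read by qNPA chemiluminescence at 24 h. Cultured human hepatocytes from two donor preparations received daily fresh dosing, and phase-contrast cytotoxicity calls were annotated alongside the data.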

Read-out in assay [10]: Cytochrome P450 2B6 (Homo sapiens) (UniProt P20813)
The experiment in a line: CLD_CYP2B6_24hr: CellzDirect (CLD) Gene Expression Assay for xenobiotic metabolism (CYP2B6) at 24 hours (AID 2283686). The essentials: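 qNPA chemiluminescent measurement of mRNA at 24 hours in human primary hepatocyte cultures from two donor preparations, with daily fresh dosing and 0.2% DMSO vehicle as baseline. Morphology-based cytotoxicity flagged yes/no.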

Read-out in assay [11]: Cytochrome P450 2C19 (Homo sapiens) (UniProt P33261)
Put plainly: CLD_CYP2C19_24hr: CellzDirect (CLD) Gene Expression Assay for xenobiotic metabolism (CYP2C19) at 24 hours (AID 2283687).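 Note: activity means mRNA induction above DMSO vehicle baseline.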 In a few lines: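 CYP2C19 mRNA was quantified by qNPA chemiluminescence after 24 h of daily dosing of cultured human primary hepatocytes from two donors; vehicle was 0.2% DMSO, and increases over DMSO baseline were fitted.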

Read-out in assay [12]: Cytochrome P450 2C9 (Homo sapiens) (UniProt P11712)
The experiment in a line: CLD_CYP2C9_24hr: CellzDirect (CLD) Gene Expression Assay for xenobiotic metabolism (CYP2C9) at 24 hours (AID 2283688). The essentials: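 Induction of CYP2C9 mRNA was quantified by quantitative nuclease protection assay (chemiluminescence), gain of signal versus 0.2% DMSO vehicle, 24 h after dosing. Human primary hepatocytes (two donors) received fresh chemical daily at multiple concentrations; morphology-based cytotoxicity flagged yes/no.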

For assay [13], the system named is Thyroperoxidase (TPO), gene 54314. The experiment in a line: CCTE_Simmons_AUR_rTPO: CCTE's Amplex UltraRed Assay for Thyroperoxidase (TPO) Inhibition, Simmons Lab (AID 2283662).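 For AC50: potency for loss of signal meaning inhibition of peroxidase activity.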 In a few lines: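 Rat thyroid microsomes (5 ug protein) were incubated with test compound (8 concentrations, 5 nM–87.5 uM final, 0.5% DMSO), 25 uM Amplex UltraRed and 300 uM H2O2 in 200 mM phosphate buffer for 30 min at 37C in the dark; fluorescence read at 544/590 nm.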

Assay [14] in a line: CCTE_Simmons_CellTiterGLO_HEK293T: Viability Assessment in CCTE's Assays for Thyroperoxidase (TPO) Inhibition, Simmons Lab (AID 2283665).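 For AC50: cells exposed to compound for 24 h before readout; actives reduce ATP signal below DMSO vehicle meaning cytotoxicity.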 The essentials:
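Luminescent ATP readout (CellTiter-Glo, 20 min at room temperature) after 24 hr exposure of HEK293T cells to 5 nM–87.5 uM final compound; signal loss relative to DMSO vehicle indicated cytotoxicity; dichlone titrated as positive control.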
A general note: ATP-based viability assays read luminescence as a measure of living cells.

Read-out in assay [15]: ABC Transporter (ABCB11), ABCB11 (gene 8647)
Put plainly: CLD_ABCB11_6hr: CellzDirect (CLD) Gene Expression Assay for ABC Transporter (ABCB11) at 6 hours (AID 2283675).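 Note: hits raise ABCB11 mRNA level so AC50 marks induction.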 The essentials:
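Read-out was ABCB11 mRNA gain of signal by quantitative nuclease protection assay, relative to 0.2% DMSO vehicle, 6 h post-dose. Cells were primary human hepatocytes from two donors, treated across multiple concentrations; phase-contrast cytotoxicity noted yes/no.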

Read-out in assay [16]: Cytochrome P450 2B6 (Homo sapiens) (UniProt P20813)
The experiment in a line: CLD_CYP2B6_6hr: CellzDirect (CLD) Gene Expression Assay for xenobiotic metabolism (CYP2B6) at 6 hours (AID 2283677).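 Note: actives raise CYP2B6 transcript above DMSO baseline so AC50 marks an inducer.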 In a few lines: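 CYP2B6 transcript levels, read by chemiluminescent qNPA, were fitted for increase versus DMSO baseline; cultured human liver hepatocytes from two donor preparations were harvested 6 h after exposure to test chemicals at multiple concentrations.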

Read-out in assay [17]: Cytochrome P450 (CYP24A1_1), CYP24A1 (gene 1591)
The experiment in a line: LTEA_HepaRG_CYP24A1_1: Life Technologies and Expression Analysis (LTEA) Assay for Cytochrome P450 (CYP24A1_1) using HepaRG (AID 2283671; active = hit-call score of the fitted dose curve at least 0.9, where 1 is the maximum; inactive = score below 0.9). As to conditions: mRNA level, 48 h; actives raise or lower the signal. The essentials: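 Readout is CYP24A1 transcript level by qRT-PCR, normalized to three housekeeping genes, with gain or loss of signal fitted against 0.5% DMSO. Human HepaRG cells received compound for 48 h at up to 100 uM.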

Read-out in assay [18]: Cytochrome P450 2C19 (Homo sapiens) (UniProt P33261)
The experiment in a line: CLD_CYP2C19_6hr: CellzDirect (CLD) Gene Expression Assay for xenobiotic metabolism (CYP2C19) at 6 hours (AID 2283678). In a few lines: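 CYP2C19 transcript induction was quantified by quantitative nuclease protection assay with chemiluminescent read-out, 6 h after dosing. Cells were primary human hepatocytes from two donor preparations, given fresh dosing solutions daily in 0.2% DMSO vehicle. Activity was relative to DMSO.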

Results on eight molecules are retold here after PubChem BioAssay (EPA / NIEHS).

Structures are written as SMILES. Where “and” joins values, the source holds several entries; their conditions need not be identical. Identical values can stand only once. Results filed as inconclusive are left out. Calls of active or inactive are those of the source. Rule for the calls, unless noted: active = hit-call score of the fitted dose curve at least 0.9, where 1 is the maximum; inconclusive = response in the unintended direction; inactive = score below 0.9.

Broadly, the AC50 is the midpoint of the concentration-response curve, whichever way the signal moves.

Sequence of Cytochrome P450 3A4 (Homo sapiens) (P08684 whole entry, looked up): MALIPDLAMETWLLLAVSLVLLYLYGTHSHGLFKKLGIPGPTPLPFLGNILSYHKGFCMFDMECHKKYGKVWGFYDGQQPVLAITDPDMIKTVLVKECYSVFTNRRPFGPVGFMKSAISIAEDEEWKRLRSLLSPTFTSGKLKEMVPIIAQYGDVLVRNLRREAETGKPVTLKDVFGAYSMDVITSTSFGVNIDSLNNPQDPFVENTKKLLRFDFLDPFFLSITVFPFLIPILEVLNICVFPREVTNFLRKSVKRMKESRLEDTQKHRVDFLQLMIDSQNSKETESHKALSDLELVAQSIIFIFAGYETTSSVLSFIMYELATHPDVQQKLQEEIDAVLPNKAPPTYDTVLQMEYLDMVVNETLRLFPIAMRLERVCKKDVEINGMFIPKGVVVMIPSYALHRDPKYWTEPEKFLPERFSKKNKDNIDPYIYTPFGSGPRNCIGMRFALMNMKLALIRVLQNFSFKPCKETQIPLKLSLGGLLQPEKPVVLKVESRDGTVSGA
Sequence of Cytochrome P450 2C19 (Homo sapiens) (P33261 whole entry, looked up): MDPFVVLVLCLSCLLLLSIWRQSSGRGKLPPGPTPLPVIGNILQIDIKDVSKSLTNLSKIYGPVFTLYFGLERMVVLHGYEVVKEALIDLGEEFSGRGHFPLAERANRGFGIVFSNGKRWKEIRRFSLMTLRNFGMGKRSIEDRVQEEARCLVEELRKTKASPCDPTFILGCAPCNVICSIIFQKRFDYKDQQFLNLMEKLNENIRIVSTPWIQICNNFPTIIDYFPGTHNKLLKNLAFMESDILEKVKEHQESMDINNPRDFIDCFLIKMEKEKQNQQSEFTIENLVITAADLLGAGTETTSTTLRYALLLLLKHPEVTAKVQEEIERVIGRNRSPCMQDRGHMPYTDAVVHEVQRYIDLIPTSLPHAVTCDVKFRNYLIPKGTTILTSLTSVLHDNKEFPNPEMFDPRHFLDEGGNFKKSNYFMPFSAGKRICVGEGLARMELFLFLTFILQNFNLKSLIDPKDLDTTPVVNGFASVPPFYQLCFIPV

Regarding `O=C(O)CCCOc1ccc(Cl)cc1Cl`, the molecule was called inactive in assay [1], in assay [2], in assay [3], in [4], in assay [5] and in [7]. The molecule was classed as inactive in assay [8], in assay [9], in [10], in assay [11] and in [12]. Moreover, the AC50 in assay [6] is 15.6 µM (active).

In the case of `N#CN`, the molecule was called inactive in assay [1], in [14], in assay [2], in assay [3], in [4] and in [5]. The result in assay [15], in [6], in [7], in assay [8], in assay [9] and in assay [11] was inactive. The AC50 in assay [13] was 2.93 µM (active).

In the case of `O=[N+]([O-])c1c(Cl)c(Cl)c(Cl)c(Cl)c1Cl`, the molecule was called inactive in [1], in assay [2], in assay [3], in [4], in assay [5] and in [15]. Moreover, the call in assay [8], in assay [9] and in assay [12] was inactive. In addition, the figures for the AC50 in [16], in [6] and in assay [10] were 20 µM (active), 31.1 µM (active) and 4.02 µM (active), respectively.

For `CN1CSC(=S)N(C)C1`, the call in assay [1], in [14], in assay [2], in [3], in assay [4] and in assay [5] was inactive. In addition, the molecule was called inactive in assay [17], in assay [15], in assay [18], in assay [8], in [9] and in [12]. Besides, the AC50 is 6.52 µM (active) in assay [13] and 0.196 µM (active) in assay [6].

Regarding `O=S(=O)(O)C(F)(F)C(F)(F)C(F)(F)C(F)(F)C(F)(F)C(F)(F)C(F)(F)C(F)(F)F`, the molecule was called inactive in assay [1], in [13], in assay [15], in assay [18], in assay [8] and in assay [10]. The molecule was called inactive in [11] and in assay [12]. The AC50 in assay [14] is 64.1 µM (active) and 57.1 µM (active); in assay [3], 9.61 µM (active) and 16.3 µM (active) and 13.3 µM (active); in [6] it was 23.8 µM (active) and 45.6 µM (active) and 7.44 µM (active).

`COc1nn(CSP(=S)(OC)OC)c(=O)s1`: the AC50 in [1] was 1.25 µM (active); in [13], 3.7 µM (active); in assay [6], 18.2 µM (active); in assay [8], 3.12 µM (active); in assay [10] it was 1.97 µM (active). Further, the molecule was classed as inactive in [14], in assay [3], in assay [4], in assay [18], in assay [7] and in assay [9]. Further, the molecule was called inactive in assay [12].

For the molecule `Oc1ccc(Cl)cc1Cc1ccccc1`, the result in assay [1], in assay [2], in assay [3], in assay [5], in assay [18] and in assay [10] was inactive. The call in assay [11] and in [12] was inactive. The AC50 is 12.7 µM (active) in assay [13]; 5.12 µM (active) and 9.81 µM (active) and 9.21 µM (active) in [6].

With `CCc1ccc(C(=O)NN(C(=O)c2cc(C)cc(C)c2)C(C)(C)C)cc1`, the AC50 in assay [1] is 7.56 µM (active); in assay [15], 20 µM (active); in assay [7], 0.708 µM (active); in assay [8], 20 µM (active); in assay [10], 2.19 µM (active). Moreover, the molecule was classed as inactive in [2], in assay [3], in assay [4], in [6], in [9] and in [11].
